Rows were chosen to be rich in hits. Some 2.2% of all compounds tested hit in one or more screens of this group.
A549 viability – Nrf2 qHTS screen for inhibitors: counterscreen for cytotoxicity; Potency, µM (top dose mostly 46 µM), inactives show at the highest dose activity change, negative = cytotoxicity, usual class: inhibitors; hit rate 0.16% among 390,000; A549 ARE-Fluc cells, CellTiter-Fluor viability, 18-24 h; note: potency is the fitted concentration of half-maximal effect; % is set by controls: 0 for no effect and ±100 for the full control effect
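A549 ARE_Fluc cells in 5% FBS OPTI-MEM were exposed to compounds in concentration-response for 18-24 h at 37 deg C. Viability was read by CellTiter-Fluor fluorescence (Ex 405/Em 525) after 30 min, before the luciferase read.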
GALK inhibitor – qHTS Assay for Inhibitors of Human Galactokinase (GALK) | P51570 | Purified GALK, Kinase-Glo residual ATP luminescence | Potency, µM (top dose mostly 57.5 µM), for inactives: at the highest dose activity change, negative = inhibition, actives largely listed as inhibitors | hit rate 0.007% among 270,000 | AID 1868, 2009; note: potency is the fitted concentration of half-maximal effect; % is set by controls: 0 for no effect and ±100 for the full control effect
Target sequence (P51570 whole entry, looked up): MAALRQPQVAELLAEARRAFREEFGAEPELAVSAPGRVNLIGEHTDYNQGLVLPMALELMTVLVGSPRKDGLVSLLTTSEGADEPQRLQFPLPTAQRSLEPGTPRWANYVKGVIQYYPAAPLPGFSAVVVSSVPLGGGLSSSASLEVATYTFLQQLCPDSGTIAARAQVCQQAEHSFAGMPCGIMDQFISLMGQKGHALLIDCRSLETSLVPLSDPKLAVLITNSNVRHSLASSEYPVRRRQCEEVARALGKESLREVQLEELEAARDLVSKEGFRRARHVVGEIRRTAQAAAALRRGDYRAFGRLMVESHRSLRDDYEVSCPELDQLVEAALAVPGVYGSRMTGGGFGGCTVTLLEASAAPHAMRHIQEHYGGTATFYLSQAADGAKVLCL
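GALK at 5 nM final was combined with compound, 35 uM ATP and 100 uM galactose in HEPES pH8.0 with MgCl2 and DTT. The reaction ran one hour at room temperature before luminescent ATP detection.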
PI4K2A block – qHTS for small molecular inhibitors of PI4K2A; Phosphatidylinositol 4-kinase type 2-alpha (Homo sapiens), Q9BTU6; purified PI4K2A, ADP-Glo luminescence, 1 h; active compounds read low; activity change, negative = inhibition, % at 76.9 µM; hit rate 0.13% among 420,000; in the data active = activity change below about -50%; inconclusive = mostly about -30% to -49%;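 note: -100% = wells without enzyme as full effect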
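ADP-Glo luminescence measured ADP generated by PI4K2A enzyme (4 ug/mL before mixing) with 1.2 mM PI substrate (pre-mix) and 300 microM ATP (pre-mix). Tris pH7.5 buffer with MgCl2, Triton X-100; 1 h reaction at ambient temperature.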
Nrf2 inh – Nrf2 qHTS screen for inhibitors; A549 ARE-Fluc reporter, luciferase luminescence, 18-24 h; Potency, µM (highest dose often 46 µM), inactives show top-dose activity change, negative = inhibition, most hits filed as inhibitors; hit rate 2.1% among 360,000; note: potency is the fitted concentration of half-maximal effect; % is set by controls: 0 for no effect and ±100 for the full control effect; nearly all actives have a fitted effect of over 60% in size
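Two sequential reads on A549 ARE_Fluc cells exposed to compound for 18-24 h: a CellTiter-Fluor fluorescence read for viability, then a luciferase luminescence read for Nrf2/ARE activity.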
miR-21 act – qHTS Assay for Modulators of miRNAs and/orActivators of miR-21. HeLa miR-21 FLuc reporter, luciferase, 48 h. Potency, µM (highest dose often 38.3 µM), without a hit: at the top dose activity change, positive = activation, usual class: activators. 340,000 tested, under 10 active;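 note: % of control where 0% means no effect; miR-21 action dims this reporter so a rising signal means less miR-21 action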
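Compounds were titrated across several concentrations (up to approximately 40 uM) and incubated 48 hours with HeLa miR-21-FLuc reporter cells (miR-21 target sequence downstream of FLuc, endogenous miR-21). Readout was firefly luciferase luminescence after lytic detection reagent.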
Nrf2 ARE act – qHTS of Nrf2 Activators | AREc32 ARE-luciferase reporter (MCF7-derived line), luminescence, 24 h | Potency, µM (highest dose often 46.1 µM), for the others: at the top dose activation, usual class: activators | hit rate 0.31% among 410,000; note: potency is the fitted concentration of half-maximal effect; % of control where 0% means no effect; nearly all actives have a fitted effect of over 65% in size
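AREc32 cells carrying an ARE-driven firefly luciferase reporter were seeded at 1000 cells/well in OPTI-MEM with 5% FBS, then exposed to compound for 24 hr at 37 deg C. Luminescence was read with Steady-Glo after 30 min at RT.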
Active calls of the source: *; ? = inconclusive; . = no result shown; ! = repeats disagree. Unless noted, calls come from the whole dose curve; as a rule, active = well fitted curve in the direction sought with a large enough effect; inconclusive = small, poorly fitted or top-dose-only effect, or another doubt; inactive = no such curve, though single readings can be large; an effect the other way counts as inactive or inconclusive.

SMILES	A549 viability	GALK inhibitor	PI4K2A block	Nrf2 inh	miR-21 act	Nrf2 ARE act
COc1ccc(-c2nc3c(c(=O)[nH]c(=O)n3Cc3ccccc3)n2Cc2ccccc2)cc1	-15%	0%	-4	15µM*	0%	0%
COc1ccc(C2C3=C(N=CN(CCN4CCOCC4)C3N)Oc3ccccc32)cc1OC (stereo not drawn)	-1%	.	.	8%	.	.
CCOC(=O)C(=CNc1cccnc1Oc1ccc(C)c2c1CCC2)C(=O)OCC	-19%	1%	2	18µM*	1%	0%
CCCCCCn1nc(C(=O)OCC(=O)c2c(N)n(C)c(=O)n(C)c2=O)c2ccccc2c1=O	-4%	1%	1	23µM*	0%	-1%
C[C@@H]1/C=C/CC(=O)N[C@H](c2cccc(Br)c2)[C@H](C)/C=C/CC(=O)N[C@@H]1c1cccc(Br)c1	.	.	1	.	.	.
Cc1c(CC(=O)O)c(=O)oc2cc3c(cc12)CCC(C)(C)O3	2%	-1%	-2	-13%	0%	1%
COc1ccccc1C(=O)N(Cc1nc(-c2ccc(Cl)cc2)no1)C(C)C	-11%	4%	5	21µM*	17%	0%
Nc1ccc(Cn2ccc3c4c(N)nc(N)nc4ccc32)cc1	-15%	.	-7	0.82µM*	.	17%
COc1ccc(C2=Nn3c(nnc3-c3ccccc3Cl)SC2)cc1OC1CCOC1 (stereo not drawn)	1%	.	2	6%	.	0%
c1ccc(-c2ccc(C3=Nn4c(nnc4-c4ccncc4)SC3)cc2)cc1	.	.	-4	.	.	.
N#Cc1ccccc1NC(=O)c1ccccc1OCC(=O)NCc1ccco1	10%	0%	-1	0%	-4%	11µM*
CC(C(O)c1ccccc1)N(C)CCOC(c1ccccc1)c1ccccc1 (stereo not drawn)	.	.	0	.	.	.
C=CCN1[C@H](CO)[C@H](c2ccc(Br)cc2)[C@@H]1C#N	.	.	-6	.	.	.
COc1ccc(NS(=O)(=O)c2ccc3c(c2)[C@H]2C=CC[C@H]2[C@@H](c2ccc(C(=O)O)cc2)N3)cc1	-14%	-1%	-10	0%	1%	0%
N#C/C(=C/c1ccc(N2CCCCCC2)o1)c1ccc(Cl)cc1	?	0%	4	-7%	?	11µM*
CCOc1ccccc1C(=O)NC1CCN(CC(=O)Nc2cc(OC)ccc2OC)CC1	0%	2%	0	23µM*	-4%	0%
Cc1cccc(NC(=O)C2CCCN2S(=O)(=O)c2cccc3cccnc23)c1C (stereo not drawn)	.	.	-2	.	.	.
O=C(CN1C(=O)COc2ccccc21)N1CCCc2ccccc21	?	0%	2	23µM*	-7%	0%
Cc1c(C(=O)Nc2ccc(-c3nnc4n3CCCCC4)cc2)oc2c1ccc1ccccc12	?	-1%	4	9.2µM*	17%	-3%
O=C(C=Cc1ccccc1O)c1ccccc1O	-1%	.	0	5%	.	14µM*
Cc1ccc(S(=O)(=O)NCc2ccc(C(=O)N3CCN(c4ccccc4)CC3)cc2)cc1	-5%	-5%	-23	23µM*	10%	0%
CCN(CC(=O)Nc1c(F)cccc1F)C(=O)c1cccc(S(=O)(=O)N2CCCc3ccccc32)c1	?	.	3	26µM*	.	0%
CN(Cc1ccc(F)cc1)C(=O)c1cccc(S(=O)(=O)N2CCN(c3ccc(F)cc3)CC2)c1	-16%	.	2	18µM*	.	0%
CCC(CO)Oc1cc(NCc2ccccc2)c2ncn(C(C)C)c2c1 (stereo not drawn)	1%	.	-15	0%	.	-5%
COc1ccc(C(=O)Nc2ccccc2-c2nnn(CC(=O)N3CCOCC3)n2)cc1	5%	1%	-5	3%	-2%	0%
SMILES	A549 viability	GALK inhibitor	PI4K2A block	Nrf2 inh	miR-21 act	Nrf2 ARE act
CCOc1ncccc1C(=O)NNC(=O)c1ccc(NS(=O)(=O)c2cccs2)cc1	0%	.	-4	2%	.	2.5µM*
Cc1cccc(Oc2cc([N+](=O)[O-])cc3c2C(=O)Nc2ccccc2O3)c1	-13%	.	-1	16µM*	-6%	7%
Cc1ccc(CN2CCCCC(NC(=O)C(C)(C)C)C2=O)cc1 (stereo not drawn)	.	.	-2	.	.	.
Cn1c(=O)c2c(nc(NCc3ccccc3)n2CCCc2ccccc2)n(C)c1=O	-4%	-2%	-9	?	3%	0%
C=CCCC(=O)N[C@H]1CC[C@@]23CCCN2C(=O)CCC[C@H]3[C@H]1C	.	.	4	.	.	.
COc1ccc(C(=O)C2CCN(C(=O)c3ccc(OC)cc3)CC2)cc1	-11%	-1%	2	23µM*	23%	0%
Cc1c(NC(=O)C2CCCN(S(=O)(=O)c3c(C(C)C)cc(C(C)C)cc3C(C)C)C2)c(=O)n(-c2ccccc2)n1C (stereo not drawn)	.	.	-1	.	.	.
CCn1c(-c2ccccc2Cl)nn(CC(=O)NCCc2ccccc2)c1=S	-8%	0%	-2	11%	-2%	0%
Cc1cc(=O)c2ccc(C(F)(F)F)cc2[nH]1	-8%	0%	3	-14%	3%	0%
CCc1ccc(CNC(=O)c2ccc3nc(SCc4ccc(F)cc4)n(C)c3c2)cc1	-10%	.	-3	?	?	4%
O=C(Cc1ccccc1)NC1CCCc2c1cnn2-c1ccc(F)cc1F (stereo not drawn)	.	.	-7	.	.	.
CC(=O)OCC(=O)C1(O)CCC2C3CC(C)C4=CC(=O)C=CC4(C)C3(F)C(O)CC21C (stereo not drawn)	4%	.	-1	0.058µM*	.	1%
O=C(c1ccc(COc2ccccc2)o1)N1CCN(S(=O)(=O)c2ccccc2Cl)CC1	0%	.	-4	-19%	.	0%
COc1cccc(C(=O)O/N=C(\N)c2ccccn2)c1	-6%	26%	-73*	?	24%	-1%
O=C(Nc1ccccc1Cc1ccccc1)c1ccccc1NS(=O)(=O)c1ccc(Cl)s1	?	1%	1	18µM*	?	4%
N#C/C(=C/c1ccc(Sc2nc3ccccc3[nH]2)o1)c1cccc(Br)c1	?	-1%	4	16µM*	17%	6%
